Bioassay records deposited in PubChem by National Center for Advancing Translational Sciences (NCATS).
D1 PAM: enhances dopamine response at the human D1 receptor | P21728 | HEK293 TREx D1 cells, calcium flux, dopamine EC20 potentiation | potentiation, % at 10 µM | hit rate 0.036% among 360,000 | AID 504651; in the data active = potentiation above about 30%; note: 0% is about no effect
TRHR agonist: activates the human TRH receptor; P34981; TRHR cells, calcium flux fluo-8, FDSS agonist mode; activation, % at 2 µM; hit rate 0.18% among 360,000; AID 493084; note: 0% is about no effect
Target sequence (P34981 whole entry, looked up): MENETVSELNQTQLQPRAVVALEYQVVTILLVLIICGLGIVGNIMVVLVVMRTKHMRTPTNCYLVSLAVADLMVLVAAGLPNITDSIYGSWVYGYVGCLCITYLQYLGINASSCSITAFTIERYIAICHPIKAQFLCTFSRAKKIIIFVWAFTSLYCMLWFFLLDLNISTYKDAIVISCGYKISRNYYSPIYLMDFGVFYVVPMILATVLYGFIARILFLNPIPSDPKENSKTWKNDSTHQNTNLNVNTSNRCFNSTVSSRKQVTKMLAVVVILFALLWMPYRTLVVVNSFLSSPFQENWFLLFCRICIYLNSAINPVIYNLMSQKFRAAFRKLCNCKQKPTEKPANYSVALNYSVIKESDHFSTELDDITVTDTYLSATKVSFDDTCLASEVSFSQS
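In this calcium-flux screen, cells bearing human TRHR are dye-loaded with fluo-8, baselined for 10 cycles, then exposed to library compounds; positive kinetic calcium responses during the agonist phase mark hits, with TRH as control.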
D1 ag: human D1 receptor agonism; P21728; HEK293 T-REx D1 cells, calcium flux, agonist mode; activation, % at 2 µM; hit rate 1% among 360,000; AID 504660; note: 0% is about no effect
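Inducible HEK293 T-REx D1 cells, force-coupled to calcium signalling, were plated at 4000 cells/well with tetracycline and held overnight at 30 C. After no-wash calcium dye loading, compound-evoked calcium rise over 180 s flagged agonists.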
D1 antagonist: antagonists of human D1 dopamine receptor. HEK293 TREx D1 cells, calcium flux, dopamine EC80; hits give low values. hit rate 3.2% among 360,000. P21728. activity change, negative = inhibition, % at 10 µM; in the data active = activity change below about -30%; note: % is set by controls: 0 for no effect and ±100 for the full control effect
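Compound effects on dopamine-evoked calcium signalling were measured in tetracycline-induced HEK293 Trex D1 cells. Dopamine at EC80 followed a 180 s compound pre-read, and fluorescence was tracked kinetically for 180 s more.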
GRP78 ERSR act: inducers of ER stress response in human glioma cells; U87-MG GRP78 promoter luciferase reporter, 16 h; Potency, µM, for inactives: top-dose activation, actives largely listed as activators; hit rate 0.02% among 420,000; active = well fitted activation curve with a large enough effect; inconclusive = small, poorly fitted or top-dose-only effect; inactive = no such curve, though single readings can be large or run the other way; note: potency is the fitted concentration of half-maximal effect; series mostly up to about 76 µM; % of control where 0% means no effect; nearly all actives have a fitted effect of over 35% in size
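Stably transfected U87-MG human glioma cells carrying a GRP78-based luminescent sensor were seeded at 1000 cells/well, pin-dosed with compounds and incubated 16 h. Luciferase reagent was then added, and end-point luminescence was read after 10 min at room temperature.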
TRHR PAM: allosterically enhances the human TRH receptor. TRHR cells, fluo-8 calcium fluorescence, EC20 TRH enhancement. enhancement, % at 2 µM. hit rate 0.66% among 360,000. AID 493056; in the data active = enhancement above about 30%; note: 0% is about no effect
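Enhancer read-out: after compound pinning and an initial kinetic agonist-mode read, an EC20 of TRH (10 nM final) was injected and fluo-8 calcium signal (Ex 480/Em 530) followed at 1 s/cycle for 100 cycles in TRHR-expressing cells.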
Numbers without * were called inactive; ? = inconclusive; nt = not tested or not shown; ! = a repeat was not active. An excerpt weighted towards active compounds, which were near 4% of everything screened. Cut-off read from the data, not from the text of the source, unless noted: active = activation above about 30%; inactive = the rest.

SMILES | D1 PAM | TRHR agonist | D1 ag | D1 antagonist | GRP78 ERSR act | TRHR PAM
CC(=O)Nc1ccc(N(CC(=O)NC2CCCC2)C(=O)CCC(=O)Nc2cc(C)on2)cc1 | -6.6 | -0.2 | 2.1 | -13.2 | -0.9% | 5.3
COc1cccc(NC(=O)c2nnn(Cc3cccc(C(F)(F)F)c3)c2N)c1 | -4.1 | -0.8 | 62.9* | -7.1 | 0.5% | 13.8
COC(=O)c1sc2nc(C)cc(C)c2c1N | -4.5 | -1.4 | 0.3 | -10.7 | 4.0% | 0.9
CCOC(=O)N1CCN(C(=O)Cn2ncc3c2-c2ccccc2OC3)CC1 | -0.1 | 0.1 | 3.5 | 3.8 | -3.6% | -5.8
Nc1ccccc1Nc1nc2ccccc2[nH]1 | -3.9 | 0.4 | 10.9 | -1.6 | -2.6% | -1.1
CCOC(=O)C1CCCN(C(=O)c2cc(Cl)ccc2NC(=O)C2=C(C)OCCS2)C1 (configuration not stated) | -0.5 | -2.3 | 0.0 | -6.1 | 0.3% | -2.1
CN(C)CCCNc1ncc(C(F)(F)F)cc1Cl | 0.1 | -0.2 | 1.4 | 12.4 | -1.5% | 12.8
COc1cc(C(=O)Nc2ccc3c(c2)OCO3)c([N+](=O)[O-])cc1OC | -6.5 | 0.1 | 3.6 | -27.9 | -5.1% | -0.8
Cc1nc(SCC(=O)Nc2ccc3c(c2)OCCO3)nc(C)c1C | 10.9 | -0.3 | 3.3 | -3.6 | 2.6% | -5.8
COC(=O)c1ccccc1NC(=O)NC1CC1 | -1.6 | -0.1 | 0.4 | 12.6 | -3.4% | -4.9
CCOc1ccc(-c2noc(CSc3nnc(Cc4ccccc4)n3-c3cccc(C)c3)n2)cc1 | 0.8 | 3.8 | 37.8* | -3.6 | -3.8% | 5.5
COc1cc(C)ccc1OCc1cc(C(=O)NC(c2ccccn2)C(F)(F)F)no1 (configuration not stated) | nt | nt | nt | nt | 2.3% | nt
O=C(COc1ccccc1[N+](=O)[O-])Nc1cc(-c2nc3cc(Cl)ccc3o2)ccc1Cl | -2.1 | 1.4 | 0.3 | -45.2* | 0.8% | 1.2
CCCCOC(=O)c1ccc(Nc2nc3ccccc3c3nnc(C)n23)cc1 | -4.2 | 0.9 | 5.3 | -55.2* | -2.7% | -5.2
COc1cc(C2C3=C(CC(C)(C)CC3=O)Nc3ccccc3N2C(C)=O)cc(OC)c1OC (configuration not stated) | -4.7 | 0.5 | 3.4 | -32.4* | 1.0% | -1.9
COc1cc(OC)c2c(C)cc(=O)oc2c1C(CCN1CCN(c2ccccc2)CC1)c1ccc2c(c1)OCO2 (configuration not stated) | -9.3 | -0.2 | 4.6 | -79.5* | -3.2% | 8.0
N#Cc1cc(C(=O)c2ccccc2O)cn(-c2ccc(Cl)cc2)c1=O | -3.3 | 19.2 | 19.2 | -2.3 | -3.5% | -0.3
Fc1ccc(CNC(=S)NC2CCCCCC2)cc1 | -6.2 | -0.2 | 15.1 | -36.0* | -1.9% | -11.4
Cc1cc(C(=O)Nc2cccc([N+](=O)[O-])c2C)cs1 | -6.0 | -0.4 | 0.7 | 4.0 | 4.7% | -3.6
N#Cc1ccc(COC(=O)CSc2nnc(N)s2)cc1 | 1.3 | 0.2 | 1.9 | -6.5 | -4.5% | -0.4
Cc1cc(=O)oc(C)c1C(=O)OC(C(=O)c1ccccc1)c1ccccc1 (configuration not stated) | -4.0 | -0.5 | 1.5 | -41.8* | -3.3% | -0.3
COc1cc(NC(=O)c2cccc3c2C(=O)N(C2CCCCC2)C3)cc(OC)c1OC | 1.5 | -1.1 | -1.4 | -77.6*! | 1.8% | 4.7
CC(C)(C)OC(=O)NCc1ccc(CNC(=O)c2nc[nH]c2C(=O)NCc2ccccc2)cc1 | -1.6 | 0.5 | 1.4 | -53.4* | -3.0% | 4.6
COc1ccc(-c2nc3cc(NC(=O)COc4ccc(F)cc4)ccc3o2)cc1 | -0.8 | 1.1 | 0.8 | -4.9 | nt | 10.4
CC(=O)c1ccc(NC(=O)C(C)NCc2ccccc2Cl)cc1 (configuration not stated) | -5.8 | 0.1 | 3.8 | -35.8* | 7.4% | -5.0
SMILES | D1 PAM | TRHR agonist | D1 ag | D1 antagonist | GRP78 ERSR act | TRHR PAM
CCOC(=O)C1CCCN(C/C=C/c2ccccc2[N+](=O)[O-])C1 (configuration not stated) | -4.8 | 0.0 | 2.7 | -1.1 | 3.6% | -4.9
CC1CN(CC(O)COC2CCC(C(C)(C)C)CC2)CC(C)O1 (configuration not stated) | -3.9 | 0.7 | 4.8 | 4.0 | 3.7% | 6.0
CCOc1ccc(NC(=NCc2ccc3c(c2)OCO3)SC2CC(=O)N(c3ccccc3)C2=O)cc1 (configuration not stated) | -7.8 | 1.2 | 3.4 | -27.5 | -2.3% | -3.0
O=C(Nc1nnc(C2CCCCC2)s1)c1cccs1 | 1.4 | 1.8 | 4.6 | 2.8 | 3.6% | 3.3
CN(C)CCNc1oc(COc2ccc(-c3ccccc3)cc2)nc1C#N | -3.2 | 2.7 | 39.8* | -8.1 | 4.2% | 8.9
NC(=O)CC(NC(=O)c1cccc(Br)c1)c1ccc(NCC2CC2)c([N+](=O)[O-])c1 (configuration not stated) | 2.5 | -0.2 | 1.8 | -14.3 | -3.3% | -3.9
Fc1ccc(C(CCCn2nnc(-c3cccnc3)n2)c2ccc(F)cc2)cc1 | -6.5 | 0.9 | 17.0 | -30.1* | -4.9% | 1.0
Cc1ccc(/C=C2\SC(=S)N(CC(=O)Nc3cccnc3)C2=O)cc1 | -4.8 | 0.2 | 1.4 | -6.0 | -2.4% | 1.8
Cc1cccc(OCC(=O)Nc2ccncc2)c1C | -10.1 | -0.5 | 13.1 | -0.7 | 0.8% | -2.2
CN(Cc1ccccc1)C(=O)c1nc2ccccn2c1CNCCCOc1cccnc1 | -5.4 | 4.1 | 2.0 | 5.8 | 0.9% | -4.8
CC(=O)Nc1ccc(S(=O)(=O)Nc2nc3ccccc3nc2N2CCOCC2)cc1 | nt | nt | nt | nt | -6.5% | nt
COC(=O)c1ccccc1NC(=O)Cn1c(=O)n(-c2cccc(OC)c2)c(=O)c2c(C)c(C(=O)N(C)C)sc21 | -2.9 | -0.3 | 19.4 | -35.0* | 0.2% | 1.9
Clc1ncccc1-c1nc2ccccc2n1Cc1ccccc1 | 5.2 | -0.7 | 1.9 | 28.2 | 3.7% | 3.4
Cc1ccc(C)c(S(=O)(=O)N2CCN(C(=O)c3cc(S(=O)(=O)NCc4ccccc4)ccc3C)CC2)c1 | -5.0 | 2.0 | 4.4 | -29.6 | 1.2% | -9.9
CCc1ccc(NC(=S)NCc2ccccc2)cc1 | -7.3 | -0.6 | 6.4 | -37.8* | -6.1% | -0.5
O=C(O)CCC(=O)N1CCN(c2cccc(Cl)c2)CC1 | -4.9 | -1.0 | 4.3 | 4.4 | -4.6% | 8.2
CCOC(=O)/C=C/c1ccccc1S(=O)(=O)NC(C)(C)C | nt | nt | nt | nt | -5.4% | nt
CCOC(=O)/C=C/C(=O)OCC(=O)Nc1ccc([N+](=O)[O-])cc1 | -6.5 | 1.1 | 9.1 | -32.7* | -6.7% | -0.5
COc1ccc(CN(C(=O)Cn2nnc(-c3ccc(C)o3)n2)C(C(=O)NCC2CCCO2)c2ccco2)cc1 (configuration not stated) | -5.8 | 0.2 | -0.2 | -41.6* | -1.2% | -0.8
N=c1c2c(-c3ccccc3)c(-c3ccccc3)n(Cc3ccco3)c2ncn1Cc1ccco1 | -3.4 | 5.7 | 38.3* | 4.6 | 2.2% | -0.7
